For 43 molecules, Potency and outcome results are on record in PubChem BioAssay (NCATS).

Inconclusive results are not listed. Active and inactive are the calls of the source. Calls follow the shape of the dose curve; as a rule, active = well fitted inhibition curve with a large enough effect; inconclusive = small, poorly fitted or top-dose-only effect; inactive = flat fitted curve, though single readings scatter.

Assay [1] deals with Glutathione peroxidase 1 (Homo sapiens) (UniProt P07203). The assay can be described thus: Primary qHTS Assay for Inhibitors of Recombinant Selenoprotein Glutathione Peroxidase 1 (GPX1) (AID 1845191). An outline of the steps:
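GR-coupled assay: compounds preincubated 30 min at room temperature with GPX1, then reaction started with CHP; final 10 nM GPX1, 1 mM GSH, 0.5 mM CHP, 0.5 mM NADPH, 100 nM GR, 0.01% BSA, pH 7.5 Tris buffer. NADPH fluorescence (340/450 nm) read at 0 and 15 min.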
In general terms: In qHTS, concentration-response curves come from the screen itself.

The target in assay [2] is Phospholipid hydroperoxide glutathione peroxidase GPX4 (Homo sapiens) (UniProt P36969). The assay can be described thus: Primary qHTS Assay for Inhibitors of Recombinant Selenoprotein Glutathione Peroxidase 4 (GPX4) (AID 1845192). An outline of the steps:
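GR-coupled assay: recombinant GPX4 preincubated 30 min with compound at room temperature; final 200 nM GPX4, 1 mM GSH, 0.5 mM cumene hydroperoxide, 0.5 mM NADPH, 100 nM GR, 0.01% BSA, pH 7.5 Tris. NADPH fluorescence (340/450 nm) read at 0 and 15 min.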
Also: nearly all actives have a fitted effect of over 65% in size.
Potency is read from the fitted curve at half-maximal effect.

Sequence of Glutathione peroxidase 1 (Homo sapiens) (P07203 whole entry, looked up): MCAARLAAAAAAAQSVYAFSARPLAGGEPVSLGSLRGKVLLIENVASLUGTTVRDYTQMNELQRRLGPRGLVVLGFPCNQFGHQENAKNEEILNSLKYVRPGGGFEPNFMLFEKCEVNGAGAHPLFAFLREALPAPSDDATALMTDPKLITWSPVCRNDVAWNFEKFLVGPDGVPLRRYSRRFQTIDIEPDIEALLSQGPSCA
Sequence of Phospholipid hydroperoxide glutathione peroxidase GPX4 (Homo sapiens) (P36969 whole entry, looked up): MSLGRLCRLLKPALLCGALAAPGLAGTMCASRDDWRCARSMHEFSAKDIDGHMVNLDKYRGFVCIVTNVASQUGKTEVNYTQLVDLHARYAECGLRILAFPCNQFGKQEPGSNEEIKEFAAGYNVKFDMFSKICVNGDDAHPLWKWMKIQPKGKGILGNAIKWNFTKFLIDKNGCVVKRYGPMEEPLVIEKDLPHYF

In the case of `COc1cc2c(cc1OC)[C@H]1C[C@@H](OC(=O)[C@@H](N)C(C)C)[C@H](CC(C)C)CN1CC2`, the Potency entry in assay [1] and in assay [2] was “inactive” in each case.
In the case of `Cc1c(OCC(F)(F)F)ccnc1C[S@@](=O)c1nc2ccccc2[nH]1`, the Potency in assay [1] was 10.1 µM (active); in assay [2], 10 µM (active).
As for `CCOc1cc(C(CS(C)(=O)=O)N2C(=O)c3cccc(NC(C)=O)c3C2=O)ccc1OC` (stereo unspecified), the Potency entry in assay [1] and in assay [2] was “inactive” in each case.
`CN[C@@H]1[C@@H](O)[C@@H](O[C@@H]2[C@@H](O)[C@H](OC3O[C@H](CN)[C@@H](O)[C@H](O)[C@H]3O)[C@@H](N)C[C@H]2NC(=O)[C@@H](O)CN)OC[C@]1(C)O` (stereo partly specified): the Potency entry in assay [1] and in assay [2] was “inactive” throughout.
For the molecule `CC(=O)OCC1=C(C(=O)O)N2C(=O)[C@@H](NC(=O)[C@H](N)c3ccccc3)[C@H]2SC1`, the figures for the Potency in assay [1] and in assay [2] were 10.1 µM (active) and 15.8 µM (active), respectively.
`CCCCC[C@@H](O)CC[C@H]1[C@@H]2Cc3cccc(OCC(=O)O)c3C[C@@H]2C[C@@H]1O`: the Potency result in assay [1] and in assay [2] was “inactive” in each case.
As to `Cc1oc(-c2ccccc2)nc1CCOc1ccc(CC2C(=O)NOC2=O)cc1` (stereo unspecified), in assay [1], the Potency entry was “inactive”. Besides, in assay [2], the Potency was 14.1 µM (active).
As to `CC(C)OC(=O)CCC/C=C\C[C@@H]1[C@@H](/C=C/[C@@H](O)COc2cccc(C(F)(F)F)c2)[C@H](O)C[C@@H]1O`, the Potency entry in assay [1] and in assay [2] was “inactive” in each case.
`Cn1cc(OCC(O)CNC(C)(C)C)c2ccccc2c1=O` (stereo unspecified): the Potency result in assay [1] and in assay [2] was “inactive” throughout.
For the molecule `CN1N=C2CCN(C(=O)[C@H](COCc3ccccc3)NC(=O)C(C)(C)N)C[C@]2(Cc2ccccc2)C1=O`, the Potency entry in assay [1] and in assay [2] was “inactive” in each case.
In the case of `CC[C@@H]1CCN[C@H](C(=O)N[C@@H]([C@H]2O[C@H](SC)[C@H](O)[C@@H](O)[C@H]2O)[C@H](C)Cl)C1`, the Potency result in assay [1] and in assay [2] was “inactive” each time.
For the molecule `CCCN1C[C@@H](NS(=O)(=O)N(CC)CC)C[C@@H]2Cc3c(O)cccc3C[C@H]21`, the Potency result in assay [1] and in assay [2] was “inactive” in each case.
Consider `CCC(c1ccccc1)c1c(O)c2ccccc2oc1=O` (stereo unspecified), for which the Potency result in assay [1] and in assay [2] was “inactive” each time.
For the molecule `CCC1(C)OC(=O)N(C)C1=O` (stereo unspecified), the Potency entry in assay [1] and in assay [2] was “inactive” in each case.
For the molecule `O=C(OC[C@H]1O[C@@H](OC(=O)c2cc(O)c(O)c(O)c2)[C@H](O)[C@@H](OC(=O)c2cc(O)c(O)c(O)c2)[C@@H]1O)c1cc(O)c(O)c(O)c1`, the Potency entry in assay [1] and in assay [2] was “inactive” throughout.
For `CN[C@H]1C(=O)N[C@@H]2Cc3ccc(cc3)Oc3cc4cc(c3O[C@@H]3O[C@H](C(=O)O)[C@@H](O)[C@H](O)[C@H]3NC(=O)CCCCCCCCC(C)C)Oc3ccc(cc3Cl)[C@@H](O)[C@@H]3NC(=O)[C@H](NC(=O)[C@@H]4NC(=O)[C@@H](NC2=O)c2cc(cc(O)c2Cl)Oc2cc1ccc2O)c1ccc(O)c(c1)-c1c(O[C@H]2O[C@H](CO)[C@@H](O)[C@H](O)[C@@H]2O)cc(O)cc1[C@@H](C(=O)NCCCN(C)C)NC3=O`, the Potency entry in assay [1] and in assay [2] was “inactive” throughout.
`Cc1nccn1CCC(C(N)=O)(c1ccccc1)c1ccccc1`: the Potency result in assay [1] and in assay [2] was “inactive” throughout.
`COc1ccc(CNc2nc(N3CCC[C@H]3CO)ncc2C(=O)NCc2ncccn2)cc1Cl`: the Potency result in assay [1] and in assay [2] was “inactive” each time.
For `CN1CC(O)c2cc(N=NC(=N)N)c(O)cc21` (stereo unspecified), the Potency entry in assay [1] and in assay [2] was “inactive” in each case.
`C[C@H](CCC(=O)O)[C@H]1CC[C@H]2[C@@H]3CC[C@@H]4C[C@H](O)CC[C@]4(C)[C@@H]3C[C@H](O)[C@]12C`: the Potency entry in assay [1] and in assay [2] was “inactive” in each case.
On to `C[N+]1(C)[C@@H]2CC(OC(=O)C(O)(c3cccs3)c3cccs3)C[C@H]1[C@H]1O[C@@H]12` (stereo partly specified), for which the Potency entry in assay [1] and in assay [2] was “inactive” in each case.
Take `C=CCN1CC[C@]23c4c5ccc(O)c4O[C@H]2[C@@H](OCCOCCOCCOCCOCCOCCOCCOC)CC[C@@]3(O)[C@H]1C5`: the Potency entry in assay [1] and in assay [2] was “inactive” throughout.
For `CC[C@H]1[C@@H](O)[C@@H]2[C@H](CC[C@]3(C)[C@@H]([C@H](C)CCC(=O)O)CC[C@@H]23)[C@@]2(C)CC[C@@H](O)C[C@@H]12`, in assay [1], the Potency entry is “inactive”. In assay [2], the Potency was 11.2 µM (active).
In the case of `CCCCCCCCCCCCCCCC(=O)OC1CCCn2c1nc(C)c(CCN1CCC(c3noc4cc(F)ccc34)CC1)c2=O` (stereo unspecified), the Potency result in assay [1] and in assay [2] was “inactive” throughout.
Take `C[C@H]1O[C@]2(CS1)CN1CCC2CC1`: the Potency result in assay [1] and in assay [2] was “inactive” in each case.
Turning to `C=CC1(C)CC(=O)C2(O)C(C)(O1)C(OC(C)=O)C(OC(=O)CCN(C)C)C1C(C)(C)CCC(O)C12C` (stereo unspecified), the Potency entry in assay [1] and in assay [2] was “inactive” throughout.
For the molecule `C=C1/C(=C/C=C2\CCC[C@]3(C)[C@@H]([C@H](C)CCCC(O)(C(F)(F)F)C(F)(F)F)CC[C@@H]23)C[C@@H](O)C[C@@H]1O`, in assay [1], the Potency result is “inactive”. Also, the Potency in assay [2] was 14.1 µM (active).
As to `CCCN1C[C@H](C)[C@@H](O)[C@](C)(O)[C@@H](CC)OC(=O)[C@H](C)[C@@H](O[C@H]2C[C@@](C)(OC)[C@@H](O)[C@H](C)O2)C(C)[C@@H](O[C@@H]2O[C@H](C)C[C@H](N(C)C)[C@H]2O)[C@](C)(O)C[C@H]1C` (stereo partly specified), the Potency result in assay [1] and in assay [2] was “inactive” throughout.
For the molecule `CN(CC(O)CO)C(=O)c1c(I)c(NC(=O)C(CO)CO)c(I)c(C(=O)N(C)CC(O)CO)c1I` (stereo unspecified), the Potency result in assay [1] and in assay [2] was “inactive” throughout.
Take `C[N+]1(C)C2CC[C@H]1CC(OC(=O)C(O)c1ccccc1)C2` (stereo partly specified): the Potency entry in assay [1] and in assay [2] was “inactive” each time.
On to `CC1=CC(O)CC(C)(C)C1/C=C/C(C)=C/C=C/C(C)=C/C=C/C=C(C)/C=C/C=C(C)/C=C/C1=C(C)CC(O)CC1(C)C` (stereo unspecified), for which the Potency entry in assay [1] is “inactive”. Further, the Potency in assay [2] is 12.6 µM (active).
`C[C@]12C=CC(=O)C=C1CC[C@@H]1[C@@H]2[C@@H](O)C[C@@]2(C)[C@H]1CC[C@]2(O)C(=O)COP(=O)(O)O`: the outcome in assay [1] is “inactive [at 9.52 µM]”; in assay [2], “inactive [at 9.73 µM]”.
Turning to `Cc1cc(CC(C)C[Si](C)(O[Si](C)(C)C)O[Si](C)(C)C)c(O)c(-n2nc3ccccc3n2)c1` (stereo unspecified), the Potency entry in assay [1] and in assay [2] was “inactive” throughout.
With `CC=CC1=C(C(=O)O)N2C(=O)[C@@H](NC(=O)[C@H](N)c3ccc(O)cc3)[C@H]2SC1`, in assay [1], the Potency was 7.85 µM (active). Further, in assay [2], the Potency entry was “inactive”.
In the case of `CSCC[C@H](N)C(=O)O`, the Potency result in assay [1] and in assay [2] was “inactive” each time.
Regarding `C[C@H]1C[C@H]2[C@H]3CCC4=CC(=O)C=C[C@]4(C)[C@@]3(F)[C@@H](O)C[C@]2(C)[C@@]1(OC(=O)c1ccccc1)C(=O)CO`, the Potency result in assay [1] and in assay [2] was “inactive” throughout.
`OCc1cc(C(O)CNCCCCCCOCCOCc2c(Cl)cccc2Cl)ccc1O` (stereo unspecified): the Potency result in assay [1] and in assay [2] was “inactive” each time.
As for `O=C(O)C(O)[C@H](O)[C@H](O)[C@H](O)[C@H](O)CO` (stereo partly specified), the Potency result in assay [1] and in assay [2] was “inactive” each time.
Consider `[2H]N[C@@H](Cc1ccccc1)C(=O)N1CCC[C@H]1C(=O)N[C@@H](CCCNC(=N)N)C(=O)N1CCC[C@H]1C(=O)NCC(=O)NCC(=O)NCC(=O)NCC(=O)N[C@@H](CC(N)=O)C(=O)NCC(=O)N[C@@H](CC(=O)O)C(=O)N[C@@H](Cc1ccccc1)C(=O)N[C@@H](CCC(=O)O)C(=O)N[C@@H](CCC(=O)O)C(=O)N[C@H](C(=O)N1CCC[C@H]1C(=O)N[C@@H](CCC(=O)O)C(=O)N[C@@H](CCC(=O)O)C(=O)N[C@@H](Cc1ccc(O)cc1)C(=O)N[C@@H](CC(C)C)C(=O)O)[C@@H](C)CC`, for which the outcome in assay [1] is “inactive [at 9.52 µM]”; in assay [2] it was “inactive [at 9.73 µM]”.
For `C#C[C@]1(O)CC[C@H]2[C@@H]3CCC4=CC(=O)CC[C@@H]4[C@H]3C(=C)C[C@@]21CC`, the Potency result in assay [1] and in assay [2] was “inactive” throughout.
With `C=C[C@]1(C)C[C@@H](OC(=O)CSC2C[C@H]3CC[C@@H](C2)N3C)C2(C)[C@H](C)CCC3(CCC(=O)[C@H]32)[C@@H](C)[C@@H]1O` (stereo partly specified), the Potency result in assay [1] and in assay [2] was “inactive” each time.
`[2H]C([2H])([2H])C(CCC[C@@H](C)[C@H]1CC[C@H]2/C(=C/C=C3\C[C@@H](O)C[C@H](O)C3=C)CCC[C@]12C)C([2H])([2H])[2H]`: the Potency entry in assay [1] was “inactive”. The Potency in assay [2] is 14.1 µM (active).
With `CC(OC(=O)OC1CCCCC1)OC(=O)C1=C(CSc2nnnn2CCN(C)C)CS[C@@H]2[C@H](NC(=O)Cc3csc(N)n3)C(=O)N12` (stereo partly specified), the Potency in assay [1] is 7.18 µM (active); in assay [2], 8.91 µM (active).
